Consider 46 compounds from ChEMBL document CHEMBL3988442, “University of Dundee, Small-Polar-MMV Screening Library” (2021).

The subject of this assay is Trypanosoma brucei. Kind of assay: Trypanosoma brucei 72 hour study. Also noted: scale not given: in the data most compounds retested in dose-response had high values. The class given is functional, organism-based.

The whole screen tested about 66,000 compounds, of which about 960 (1.5%) showed an effect of 50% or more. The full list was thinned out, with strong results kept by preference.

Consider `NC(=O)Cn1cc(NC(=O)NCCN2CCc3ccccc3C2)cn1`, for which the “Percent Effect” value (10 µM) is -24.97%.
As for `O=C(NC[C@H]1CCCC[C@H]1O)c1ccc2nc(-c3ccco3)[nH]c2c1`, the “Percent Effect” value (30.3 µM, […]) worked out at 17.46% and the “Percent Effect” value (10 mM, 10 mM as filed; unlikely as a test dose) is reported as -68.89%.
`O=C(NC[C@H]1CCCC[C@H]1O)c1cccc2[nH]c(-c3cccs3)nc12`: the “Percent Effect” value reads like this: (30.3 µM, […]) 101.4%; (10 mM, 10 mM as filed; unlikely as a test dose) 77.67%.
`O=C(NC[C@H]1CCCC[C@H]1O)c1cccc2[nH]c(-c3ccco3)nc12`: the “Percent Effect” value is on record as 13.65% (30.3 µM, […]) and -65.92% (10 mM, 10 mM as filed; unlikely as a test dose).
For the compound `Cc1ccc(CN2C[C@@H](OCc3csc(C)n3)[C@H]3COC[C@H]32)s1.O=C(O)C(F)(F)F`, the “Percent Effect” value (30 µM, 30.03 µM) was -8.753%.
Same read-out and setting: the figure for `COc1ccc(CNC2CCc3ncnn3C2)cc1OCC1CC1` (stereo unspecified) is -28.92%.
For the compound `Cc1cc(-c2cnc(NC3CCCC3)nc2-c2ccco2)on1`, the “Percent Effect” value (30.3 µM, […]) is 60.69%.
On to `Cc1cc(-c2cnc(NC3CCCCC3)nc2-c2ccco2)on1`, for which the “Percent Effect” value (30.3 µM, […]) came out at 43.12%.
Still for that read-out and setting: the figure for `Cc1cc(-c2cnc(NC3CCCC3)nc2-c2ccoc2)on1` is 19.37%; for `Cc1occc1-c1nc(NC2CCCC2)ncc1-c1ccccn1` it is 66.93%; for `Cc1cc(-c2cnc(NC3CCCC3)nc2-c2ccc(C)o2)on1` it is 59.7%.
On the same count and under the same terms, as for `Cc1cc(-c2cnc(NC3CC3)nc2-c2ccoc2C)on1`, the figure is 6.625%; as for `Cc1cc(-c2cnc(NC3CC3)nc2-c2ccco2)on1`, 20.38%.
As for `Cc1cc(-c2cnc(NC3CC3)nc2-c2ccc(C)o2)on1`, where the note is “30 µM, 30.03 µM”, the “Percent Effect” value came out at 25.68%.
As for `Cc1cc(-c2cnc(NC3CCCC3)nc2-c2ccoc2C)on1`, for the setting “30.3 µM, […]”, the “Percent Effect” value is reported as 30.38%.
Still for that read-out and setting: as for `CN(Cc1ccc2c(c1)OCCO2)Cc1nc2c(cnn2C)c(=O)[nH]1`, the figure is 4.999%; as for `CS(=O)(=O)N1CCO[C@@H]2CCN(Cc3ccncc3)CC[C@H]21.O=C(O)C(F)(F)F.O=C(O)C(F)(F)F`, -50.12%.
`COc1ccc(Cl)cc1S(=O)(=O)N1C[C@@H]2CC[C@H](C1)N(C)C2=O`: the “Percent Effect” value (30 µM, 30.03 µM) amounted to 12.03%.
The same measure, in the same setting: the figure for `O=C(O)C(F)(F)F.O=c1ccc2c(n1CC1CCOCC1)CCN(Cc1ccoc1)CC2` is -13.76%; for `COCCNC(=O)[C@H]1CN(Cc2cccs2)C[C@H]2OCC[C@@H]12.O=C(O)C(F)(F)F` it is -47.27%; for `Cc1ccc(CN2C[C@@H]3CCCO[C@@H]3[C@H](N(C)Cc3ccco3)C2)s1.O=C(O)C(F)(F)F.O=C(O)C(F)(F)F` it is 26.16%.
`COCCN1CCOCC12CCN(c1cnccn1)CC2.O=C(O)C(F)(F)F`: the “Percent Effect” value (30.3 µM, […]) is -82.27%.
As for `Cn1c(C2CC2)nc2c1CCN(CCOc1ccc(C#N)cc1)C2`, the “Percent Effect” value (30 µM, 30.03 µM) turned out to be 41.84%.
Take `Cn1c(C2CC2)nc2c1CCN(CCOc1cccc(F)c1)C2`: the “Percent Effect” value by setting is: (30.3 µM, […]) 33.25%; (10 mM, 10 mM as filed; unlikely as a test dose) -49.38%.
Taken in the same sequence, the figures for `Cn1c(C2CC2)nc2c1CCN(CCOc1ccccc1C#N)C2` were 73.03% and 81.28%.
`Cc1cc(CN2CCN(C(=O)NC(C)Cn3ccnc3)CC2)on1` (stereo unspecified): the “Percent Effect” value (30.3 µM, […]) is recorded as -36.86%.
In the case of `O=C(N1CCCO1)[C@@]12CCO[C@@H]1CCN(C1CCCCC1)C2.O=C(O)C(F)(F)F`, the “Percent Effect” value (30 µM, 30.03 µM) turned out to be 51.2%.
Still for that read-out and setting: the figure for `O=C(N1CCOCC1)[C@@]12CCO[C@@H]1CCN(C1CCCCC1)C2.O=C(O)C(F)(F)F` is -10.39%; for `O=C(N1CCOCC1)[C@@]12CCO[C@@H]1CCN(C1CCC1)C2.O=C(O)C(F)(F)F` it is -13.96%; for `Cc1nnn2c1COC(CNCc1nccs1)C2.O=C(O)C(F)(F)F` (stereo unspecified) it is 2.897%.
For `Cc1cnn(CCNCC(O)COc2cc(Cl)ccc2Cl)c1` (stereo unspecified), the “Percent Effect” value (10 µM) was 13.76%.
On to `CC(C)NC(=O)C1(Cc2ccccc2-c2ccccc2)CCCNC1` (stereo unspecified), for which the “Percent Effect” value (30.3 µM, […]) was -11.23%.
Same read-out and setting: the figure for `Cl.O=C(N1CCCC1)C1(Cc2ccc(-c3cccs3)cc2)CCNC1` (stereo unspecified) is 100.9%; for `Cc1ccc(-c2ccccc2CC2(C(=O)NC(C)C)CCCNC2)cc1` (stereo unspecified) it is 73.8%.
Still for that read-out and setting: the figure for `O=C(NCCO)C1(Cc2ccccc2-c2ccncc2)CCOCC1` is -12.36%; for `CC(C)CNC(=O)C1(Cc2ccccc2-c2ccccc2)CCNC1` (stereo unspecified) it is -113.5%; for `Cl.O=C(O)C1(Cc2cccc(-c3cccs3)c2)CCCNC1` (stereo unspecified) it is -23.63%.
On the same count and under the same terms, the figure for `CC(C)NC(=O)C1(Cc2ccccc2-c2cccs2)CCNC1` (stereo unspecified) is 100.3%.
On to `NC(=O)C1(Cc2ccccc2-c2cncnc2)CCCNC1` (stereo unspecified), for which, under “30.3 µM, […]”, the “Percent Effect” value is reported as -3.769%.
The same measure, in the same setting: as for `Cl.O=C(O)C1(Cc2ccc(-c3cccs3)cc2)CCNC1` (stereo unspecified), the figure is 15.36%.
Same read-out and setting: the figure for `CC(C)CNC(=O)C1(Cc2ccccc2-c2cccs2)CCNC1` (stereo unspecified) is 100.9%; for `CC(C)NC(=O)C1(Cc2ccccc2-c2cncnc2)CCCNC1` (stereo unspecified) it is -17.52%; for `O=C(NC1CC1)C1(Cc2ccccc2-c2ccncc2)CCOCC1` it is -2.257%.
Regarding `COc1ccccc1CN(C)C(=O)CN1CC(n2nc(C)cc2C)C1`, the “Percent Effect” value (30 µM, 30.03 µM) came to 35.21%.
Consider `CCC(NC(=O)C1CCN(S(C)(=O)=O)CC1)c1ccc(OC)cc1` (stereo unspecified), for which, where the note is “30 µM, 30.03 µM”, the “Percent Effect” value is given as -21.57%.
Same read-out and setting: the figure for `Cl.O=C(NCc1ccccc1F)C1=NOC2(CCNC2)C1` (stereo unspecified) is 32.02%.
